Pf Dd2 growth = blocks in vitro growth of P. falciparum Dd2; 4.3% of 120,000 active; Potency, µM (highest dose often 28.9 µM), most hits filed as inhibitors; P. falciparum Dd2 growth, SYBR Green, 72 h; active means well fitted inhibition curve with a large enough effect; further: nearly all actives have a fitted effect of over 65% in size
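Infected erythrocytes (Dd2, 0.3% parasitemia, 2.5% hematocrit final) are added to compound in RPMI-1640/Albumax II medium, grown 72 h at 37C in low oxygen, then lysed with saponin/Triton-X containing SYBR Green and read by fluorescence.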
Large screens that a line does not name were inactive. The entries come from a sample that favours hits as a whole.

CN1C(=O)C(CC(=O)Nc2cccnc2)=C2CCCCC21 (centres undefined)	none
Cc1ccc2nc(Cl)c3cc(C(=O)NCCCN(C)Cc4ccccc4)sc3c2c1	Pf Dd2 growth 7.94µM
Cc1nc2cccnc2n1CC1CCCN(S(=O)(=O)c2ccc(CC(C)C)cc2)C1 (centres undefined)	Pf Dd2 growth 6.31µM
N#Cc1cccc(NC(=S)N[C@H]2CO[C@H]3[C@@H]2OC[C@@H]3n2nnnc2Oc2ccc3c(c2)OCO3)c1	none
Cc1cccc(C(=O)N2CCCCCNC(=O)CC2c2ccccc2)c1 (centres undefined)	none
Cc1cc(CN2CCC(CO)(CN3CCCC3)CC2)ccc1F	none
COc1cc2c(cc1CN1CCCC(CO)(CC=C(C)C)C1)OCCO2 (centres undefined)	Pf Dd2 growth 7.9µM
CCOc1ccccc1NC(=O)Nc1ccc2nc(N3CCN(C)CC3)cc(C)c2c1	Pf Dd2 growth 0.45µM
CC1CCC(NC(=O)c2cc3c(Cl)nc4ccccc4c3s2)CC1 (centres undefined)	none
COc1cccc(NC(=O)C2CC(=O)N(c3n[nH]c4cc(Br)ccc34)C2)c1 (centres undefined)	none
COc1cccc(Nc2cnc3ccc(N4CCOCC4)nn23)c1	none
CN1CCN(C[C@H]2CN3CC[C@H]2C[C@@H]3CNC(=O)Nc2ccccc2)CC1	none
COc1ccc2cc(C(=O)NC3CCN(C(=O)N4CC5CC(C4)[C@H]4CCCC(=O)N4C5)CC3)[nH]c2c1 (some centres undefined)	none
CN1CCN(c2ccc3ncc(Nc4ccccc4F)n3n2)CC1	none
CCOC(=O)c1cnc2c(C)c(Cl)ccc2c1NCCc1ccc(OC)c(OC)c1	none
CCC1(CO)CCCN(CCCOc2ccc(C(N)=O)cc2)C1 (centres undefined)	none
N#Cc1cccc(NC(=S)N[C@H]2CO[C@H]3[C@@H]2OC[C@@H]3n2nnnc2Oc2ccccc2)c1	none
C1CC(COCCc2noc(C3CNC3)n2)CCO1	Pf Dd2 growth 11.2µM
CCn1ncc(NC(=O)Cn2ncc3cc(-c4ccc(C)cc4F)ccc32)n1	none
Cc1ccc(CC(=O)N[C@@H]2CN(c3ccncn3)C[C@H]2CN(C)C)cc1	none
O=C1CC(c2ccccc2)N(Cc2ccncc2)CCCN(C(=O)c2ccc3ncccc3c2)CCN1 (centres undefined)	Pf Dd2 growth 6.31µM
COc1ccc(Cl)cc1NC(=O)Cn1ccn2nc(-c3ccc(F)cc3)c(CO)c2c1=O	none
C=CCC1(C(=O)O)CCCN(Cc2cc3c(cc2OC)OCO3)C1 (centres undefined)	none
CC(C)Oc1ccc(CN2CCC(CO)(CN3CCCC3)CC2)cc1Cl	Pf Dd2 growth 13µM
CC(C)OCc1cc(CN2CCN(c3ccccc3)CC2)c(O)c2ncccc12	Pf Dd2 growth 2.51µM
COc1ccc(C(=O)N2CCc3ccc(C(=O)NCc4ccc5c(c4)OCO5)cc32)cc1	none
Cn1cccc1C(=O)N1CCCN(S(=O)(=O)c2ccccc2)CCC(=O)NCC1	none
Cc1nc(-c2c3n(c(=O)n(Cc4ccc(C#N)cc4)c2=O)CCCCC3)no1	none
OCC1(CN2CCCC2)CCN(Cc2cnn(-c3ccccc3)c2)CC1	none
COC1C(=O)N(C2CCN(C(=O)c3cnccc3C)CC2)C12CCOCC2 (centres undefined)	none
CCc1ccc(CN2CCC(CO)(CN3CCCC3)CC2)cc1	Pf Dd2 growth 7.1µM
CNC(=O)[C@@H](c1ccccc1F)N1CCC[C@H]1C(=O)NCc1ccncc1	none
O=C(c1ccc2c(Cl)c3c(nc2c1)CCCC3)N1CCN(c2cccc(Cl)c2)CC1	none
COc1cccc([S+](=O)([O-])N2CCCC3(CC(Cc4ccccc4)=NO3)C2)c1 (centres undefined)	none
COc1cc(C(=O)NCC(c2cccnc2)N2CCc3ccccc3C2)cc(OC)c1OC (centres undefined)	none
O=C(c1ccsc1)N1CCN(c2cc(-c3cccs3)[nH]n2)CC1	none
COc1ccccc1NC(=O)CC(c1cc(OC)c(OC)c(OC)c1)N1Cc2ccccc2C1=O (centres undefined)	none
O=C1Cc2c(-c3ccccc3OCc3ccccc3)n[nH]c2CN1Cc1ccccn1	Pf Dd2 growth 10µM
COc1cccc(NC(=O)N2CCCC(Cn3c(C)nc4cccnc43)C2)c1 (centres undefined)	none
COc1ccc(-c2noc([C@@H]3CCCN3C(=O)Cc3ccccc3C)n2)cc1OC	none
C[S+](=O)([O-])CCn1ncc2cc(OCc3cccc(-c4cccc(CO)c4)c3)ccc21	none
CCc1cccc(NC(=O)CN2C(=O)NC3(CCC(C)CC3)C2=O)c1 (centres undefined)	none
